Measurements: article PMC7862700, “An all-to-all approach to the identification of sequence-specific readers for epigenetic DNA modifications on cytosine”

Key:
Test in all cases: DAPPL (digital affinity profiling via proximity ligation, sequencing); 10 mM Tris-HCl pH 7.5, 50 mM NaCl, 1 mM DTT, 4% glycerol, room temperature, 30 min; GST-TFs on glutathione beads, 16-mer random dsDNA library, 0.1% formaldehyde crosslink after washing; high values mean tight binding
FEV = biological target: T1, FEV (Homo sapiens, UniProt Q99581 1-238); conditions: protein: recombinant; tags: N-terminal GST; dsDNA, one strand shown
T1 sequence: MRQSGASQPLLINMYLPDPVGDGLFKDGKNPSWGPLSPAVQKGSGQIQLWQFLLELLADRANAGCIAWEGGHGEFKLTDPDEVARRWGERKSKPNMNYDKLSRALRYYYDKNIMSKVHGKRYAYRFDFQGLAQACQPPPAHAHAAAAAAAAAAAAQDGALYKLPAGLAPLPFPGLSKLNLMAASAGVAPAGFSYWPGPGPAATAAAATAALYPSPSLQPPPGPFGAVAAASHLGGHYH
Procedure, shortened: (§1)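 Sequencing on an Illumina NextSeq500 followed washing, crosslinking with 0.1% formaldehyde, proximity ligation (BsaI/T4 ligase, 1 h, 37 °C) and PCR amplification of pools that had been incubated for 30 min at room temperature with 200 nmole of a random double-stranded 16-mer DNA library in Tris/NaCl/DTT/glycerol buffer. Each pool held DNA-barcoded human transcription factors, expressed in yeast as GST fusions and captured on glutathione beads, plus a tag-only sample. Binding signal is a hexamer's read frequency for a factor divided by its frequency in the tag-only sample.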

ETV5 = ETV5 (Homo sapiens, UniProt P41161 1-510); conditions: protein: recombinant; tags: N-terminal GST; dsDNA, one strand shown
ETV5, sequence (P41161 whole entry): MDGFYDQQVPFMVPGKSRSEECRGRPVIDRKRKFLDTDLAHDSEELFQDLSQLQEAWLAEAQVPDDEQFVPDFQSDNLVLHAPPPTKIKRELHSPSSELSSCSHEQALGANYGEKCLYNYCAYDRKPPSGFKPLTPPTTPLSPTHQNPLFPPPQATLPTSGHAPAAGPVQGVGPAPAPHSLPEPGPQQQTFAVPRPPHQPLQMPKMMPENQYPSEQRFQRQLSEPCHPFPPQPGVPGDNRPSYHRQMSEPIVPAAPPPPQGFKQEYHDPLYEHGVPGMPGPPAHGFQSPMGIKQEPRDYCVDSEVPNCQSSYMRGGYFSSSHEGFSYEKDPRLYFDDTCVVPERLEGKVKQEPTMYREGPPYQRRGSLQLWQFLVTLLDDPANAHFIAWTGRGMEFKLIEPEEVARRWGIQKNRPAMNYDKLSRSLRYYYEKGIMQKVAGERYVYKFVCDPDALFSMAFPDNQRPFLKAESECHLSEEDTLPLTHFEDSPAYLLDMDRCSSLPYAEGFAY
Procedure, shortened: as §1

HSF1 = HSF1 (Homo sapiens, UniProt Q00613 1-529); conditions: protein: recombinant; tags: N-terminal GST; chain copies: 3; dsDNA, one strand shown
HSF1, sequence (Q00613 whole entry): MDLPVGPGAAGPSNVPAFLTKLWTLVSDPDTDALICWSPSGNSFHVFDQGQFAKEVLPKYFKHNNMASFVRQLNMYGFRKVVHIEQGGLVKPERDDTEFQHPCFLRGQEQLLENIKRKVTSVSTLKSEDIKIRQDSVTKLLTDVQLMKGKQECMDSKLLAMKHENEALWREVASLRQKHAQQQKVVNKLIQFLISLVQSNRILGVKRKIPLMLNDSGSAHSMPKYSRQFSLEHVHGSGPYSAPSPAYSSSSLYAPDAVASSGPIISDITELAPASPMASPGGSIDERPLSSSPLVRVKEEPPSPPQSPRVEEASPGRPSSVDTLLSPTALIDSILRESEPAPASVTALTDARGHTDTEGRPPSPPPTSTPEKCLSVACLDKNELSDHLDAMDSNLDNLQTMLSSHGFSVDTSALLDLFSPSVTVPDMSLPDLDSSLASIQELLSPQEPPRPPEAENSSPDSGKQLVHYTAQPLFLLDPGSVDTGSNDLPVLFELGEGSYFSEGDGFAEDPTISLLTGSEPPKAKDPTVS
Procedure, shortened: as §1

SPIC = biological target: T2, SPIC (Homo sapiens, UniProt Q8N5J4 1-248); conditions: protein: recombinant; tags: N-terminal GST; dsDNA, one strand shown
T2 sequence: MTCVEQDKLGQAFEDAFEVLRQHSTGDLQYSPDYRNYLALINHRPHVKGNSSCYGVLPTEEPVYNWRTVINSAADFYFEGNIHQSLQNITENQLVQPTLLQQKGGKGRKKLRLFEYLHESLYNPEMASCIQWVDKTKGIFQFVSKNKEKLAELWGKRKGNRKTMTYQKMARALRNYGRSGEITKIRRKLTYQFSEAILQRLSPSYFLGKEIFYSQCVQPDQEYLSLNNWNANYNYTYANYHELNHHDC
Procedure, shortened: as §1

ELF4 = ELF4 (Homo sapiens, UniProt Q99607 1-663); conditions: protein: recombinant; tags: N-terminal GST; dsDNA, one strand shown
ELF4, sequence (Q99607 whole entry): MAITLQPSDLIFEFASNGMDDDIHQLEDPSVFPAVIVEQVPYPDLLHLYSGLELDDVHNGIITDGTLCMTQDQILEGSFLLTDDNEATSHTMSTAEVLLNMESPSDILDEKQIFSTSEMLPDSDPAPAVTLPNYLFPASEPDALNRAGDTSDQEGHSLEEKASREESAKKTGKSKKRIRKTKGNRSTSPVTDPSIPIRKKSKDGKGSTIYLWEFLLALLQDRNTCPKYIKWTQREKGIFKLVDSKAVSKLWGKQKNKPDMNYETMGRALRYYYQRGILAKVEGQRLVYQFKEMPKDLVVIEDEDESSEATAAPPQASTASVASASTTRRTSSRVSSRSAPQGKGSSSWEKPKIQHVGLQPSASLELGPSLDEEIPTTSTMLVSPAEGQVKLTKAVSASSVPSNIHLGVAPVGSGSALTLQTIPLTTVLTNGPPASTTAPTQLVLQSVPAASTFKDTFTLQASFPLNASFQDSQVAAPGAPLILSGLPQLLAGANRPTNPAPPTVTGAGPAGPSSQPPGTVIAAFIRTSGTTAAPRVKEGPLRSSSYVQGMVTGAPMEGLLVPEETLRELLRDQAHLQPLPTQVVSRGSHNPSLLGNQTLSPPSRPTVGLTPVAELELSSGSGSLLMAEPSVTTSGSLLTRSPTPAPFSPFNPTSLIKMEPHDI
Procedure, shortened: as §1

ELK4 = biological target: T3, ELK4 (Homo sapiens, UniProt P28324-2 1-405); conditions: protein: recombinant; tags: N-terminal GST; dsDNA, one strand shown
T3 sequence: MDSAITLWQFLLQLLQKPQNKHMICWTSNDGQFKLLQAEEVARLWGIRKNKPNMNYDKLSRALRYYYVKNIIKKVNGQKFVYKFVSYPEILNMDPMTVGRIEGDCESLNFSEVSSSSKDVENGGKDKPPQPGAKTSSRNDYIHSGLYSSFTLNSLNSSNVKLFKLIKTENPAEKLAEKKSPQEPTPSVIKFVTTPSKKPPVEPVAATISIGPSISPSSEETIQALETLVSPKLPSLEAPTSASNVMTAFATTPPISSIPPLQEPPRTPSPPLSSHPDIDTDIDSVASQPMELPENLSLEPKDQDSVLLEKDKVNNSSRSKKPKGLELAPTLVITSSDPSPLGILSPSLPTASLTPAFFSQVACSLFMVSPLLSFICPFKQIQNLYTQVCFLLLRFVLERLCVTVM
Procedure, shortened: as §1

ETV2 = biological target: T4, ETV2 (Homo sapiens, UniProt O00321 1-342); conditions: protein: recombinant; tags: N-terminal GST; dsDNA, one strand shown
T4 sequence: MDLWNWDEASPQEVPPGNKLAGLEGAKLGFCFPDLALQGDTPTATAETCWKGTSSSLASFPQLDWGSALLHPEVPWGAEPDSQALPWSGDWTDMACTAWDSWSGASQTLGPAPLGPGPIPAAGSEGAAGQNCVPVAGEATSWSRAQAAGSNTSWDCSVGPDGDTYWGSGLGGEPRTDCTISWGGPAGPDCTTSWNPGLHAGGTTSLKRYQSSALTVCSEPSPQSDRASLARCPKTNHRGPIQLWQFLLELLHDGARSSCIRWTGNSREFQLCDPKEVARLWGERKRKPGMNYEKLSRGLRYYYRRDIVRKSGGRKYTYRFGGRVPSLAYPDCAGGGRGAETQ
Procedure, shortened: as §1

ELF3 = biological target: T5, ELF3 (Homo sapiens, UniProt P78545 1-371); conditions: protein: recombinant; tags: N-terminal GST; dsDNA, one strand shown
T5 sequence: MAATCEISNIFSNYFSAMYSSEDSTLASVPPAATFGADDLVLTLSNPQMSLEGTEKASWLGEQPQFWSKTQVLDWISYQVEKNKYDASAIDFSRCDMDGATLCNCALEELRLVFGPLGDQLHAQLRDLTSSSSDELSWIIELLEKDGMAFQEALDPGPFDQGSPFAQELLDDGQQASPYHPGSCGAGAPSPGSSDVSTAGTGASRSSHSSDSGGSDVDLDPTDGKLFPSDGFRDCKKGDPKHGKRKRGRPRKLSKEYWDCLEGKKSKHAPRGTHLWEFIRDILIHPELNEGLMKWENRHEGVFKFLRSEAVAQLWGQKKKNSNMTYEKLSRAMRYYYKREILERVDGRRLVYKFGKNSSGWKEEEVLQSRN
Procedure, shortened: as §1

CRX = CRX (Homo sapiens, UniProt O43186 1-299); conditions: protein: recombinant; tags: N-terminal GST; dsDNA, one strand shown
CRX, sequence (O43186 whole entry): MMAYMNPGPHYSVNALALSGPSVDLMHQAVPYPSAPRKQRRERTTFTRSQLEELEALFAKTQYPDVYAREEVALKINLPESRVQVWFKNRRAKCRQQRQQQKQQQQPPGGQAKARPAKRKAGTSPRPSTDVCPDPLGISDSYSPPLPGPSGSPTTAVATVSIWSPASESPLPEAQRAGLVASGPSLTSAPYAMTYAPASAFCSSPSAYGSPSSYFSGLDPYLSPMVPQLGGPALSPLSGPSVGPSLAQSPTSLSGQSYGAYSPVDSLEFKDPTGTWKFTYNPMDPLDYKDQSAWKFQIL
Procedure, shortened: as §1

ETV1 = ETV1 (Homo sapiens, UniProt P50549 1-477); conditions: protein: recombinant; tags: N-terminal GST; dsDNA, one strand shown
ETV1, sequence (P50549 whole entry): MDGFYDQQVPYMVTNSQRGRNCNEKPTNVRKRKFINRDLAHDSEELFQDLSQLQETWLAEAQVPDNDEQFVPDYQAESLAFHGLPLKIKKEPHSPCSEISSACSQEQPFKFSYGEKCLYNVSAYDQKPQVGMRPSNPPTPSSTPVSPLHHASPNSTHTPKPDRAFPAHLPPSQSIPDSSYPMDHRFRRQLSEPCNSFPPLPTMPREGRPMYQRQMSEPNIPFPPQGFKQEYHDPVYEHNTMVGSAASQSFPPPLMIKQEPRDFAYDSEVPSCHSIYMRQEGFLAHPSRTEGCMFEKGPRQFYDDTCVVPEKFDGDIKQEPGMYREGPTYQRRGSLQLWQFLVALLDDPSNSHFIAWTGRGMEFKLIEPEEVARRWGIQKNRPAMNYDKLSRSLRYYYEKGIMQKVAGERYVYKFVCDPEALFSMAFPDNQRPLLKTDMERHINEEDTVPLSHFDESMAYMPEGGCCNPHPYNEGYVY
Procedure, shortened: as §1

ATTGCG
binding signal (FEV): 1.17 fold enrichment (6-mer frequency, TF over GST control)
binding signal (ETV5): 1.24 fold enrichment (6-mer frequency, TF over GST control)
binding signal (HSF1): 1.07 fold enrichment (6-mer frequency, TF over GST control)
binding signal (SPIC): 1.29 fold enrichment (6-mer frequency, TF over GST control)
binding signal (ELF4): 1.25 fold enrichment (6-mer frequency, TF over GST control)
binding signal (ELK4): 1.14 fold enrichment (6-mer frequency, TF over GST control)
binding signal (ETV2): 1.59 fold enrichment (6-mer frequency, TF over GST control)
binding signal (ELF3): 1.29 fold enrichment (6-mer frequency, TF over GST control)
binding signal (CRX): 1.12 fold enrichment (6-mer frequency, TF over GST control)
binding signal (ETV1): 1.29 fold enrichment (6-mer frequency, TF over GST control)
